Source: the supplement of paper PMC3334620
Whole data set: some 33,000 sequences, median “E-score (-0.5 to 0.5)” near -0.012, cut for the highest 2% near 0.29. The sample holds the highest values, similar sequences and a random draw of the others, so the mix is not that of the screen.

target: T1, Ybr033w (UniProt P38073); test: PBM E-score (8-mer binding enrichment) (E-score (-0.5 to 0.5)); higher = stronger / more preferred TF binding; details: protein concentration: 200 nM; construct: GST-full length
T1 sequence: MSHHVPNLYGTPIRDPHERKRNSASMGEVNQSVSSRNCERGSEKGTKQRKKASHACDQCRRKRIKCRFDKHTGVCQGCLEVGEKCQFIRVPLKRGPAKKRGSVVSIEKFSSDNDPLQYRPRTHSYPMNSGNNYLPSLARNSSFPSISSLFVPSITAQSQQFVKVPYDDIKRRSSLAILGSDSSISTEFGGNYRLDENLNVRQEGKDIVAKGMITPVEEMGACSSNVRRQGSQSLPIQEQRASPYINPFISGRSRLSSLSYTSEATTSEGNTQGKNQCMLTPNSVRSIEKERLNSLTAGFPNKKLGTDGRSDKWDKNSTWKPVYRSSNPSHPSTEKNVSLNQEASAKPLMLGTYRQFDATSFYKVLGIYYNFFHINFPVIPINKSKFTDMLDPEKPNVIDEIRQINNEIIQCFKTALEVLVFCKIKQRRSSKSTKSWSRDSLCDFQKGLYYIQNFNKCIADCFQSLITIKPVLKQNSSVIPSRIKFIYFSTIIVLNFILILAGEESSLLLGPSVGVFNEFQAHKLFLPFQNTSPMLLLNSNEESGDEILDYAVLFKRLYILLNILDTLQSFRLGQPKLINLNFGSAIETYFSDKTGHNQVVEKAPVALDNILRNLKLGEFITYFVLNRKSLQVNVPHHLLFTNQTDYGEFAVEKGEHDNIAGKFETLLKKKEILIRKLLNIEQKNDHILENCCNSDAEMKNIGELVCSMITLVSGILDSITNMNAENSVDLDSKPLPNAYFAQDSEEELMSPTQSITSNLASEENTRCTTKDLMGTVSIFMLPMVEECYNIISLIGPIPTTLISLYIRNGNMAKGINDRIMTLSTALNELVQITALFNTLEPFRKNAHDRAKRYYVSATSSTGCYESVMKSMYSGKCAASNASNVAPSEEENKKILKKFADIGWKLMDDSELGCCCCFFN
Experimental: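 Universal 'all 10-mer' protein binding microarrays (Agilent AMADID 015681) probed with GST-tagged S. cerevisiae TFs (full-length or DBD) made by in vitro transcription/translation (PURExpress), about 100-200 nM. Bound TF was detected with fluorescent anti-GST. Each ungapped 8-mer (which stands for itself and its reverse complement) is scored by the PBM enrichment score (E-score), a modified Wilcoxon-Mann-Whitney statistic from -0.5 to +0.5, computed with the Universal PBM Analysis Suite. Scale: above 0.35 generally sequence-specific binding.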

| Sequence | PBM E-score |
| --- | --- |
| CCATTTGC | 0.0186 |
| AGGTCAGG | -0.233 |
| CGCTGCAG | -0.12 |
| CTAGAGAC | -0.0751 |
| CAATTATG | 0.08 |
| AAATATCT | 0.295 |
| CCTAACGA | -0.0133 |
| CAAGCCAG | -0.0473 |
| CTAGACCC | -0.194 |
| TACGCCCA | 0.0751 |
| CGGGGAAA | 0.212 |
| AAAATAGT | 0.225 |
| GAATATAA | 0.131 |
| AGTATTGC | 0.169 |
| AAGTATAA | 0.152 |
| AATCGAAG | 0.108 |
| ATTAACTG | 0.333 |
| CTAATCCC | -0.0661 |
| AGCACTGC | -0.022 |
| CAGTTGAA | 0.00266 |
| AAAGTTAA | 0.323 |
| AGTTGGAG | -0.0321 |
| GACGGTTA | -0.192 |
| GGCCTACC | -0.113 |
| CGGAAATA | 0.433 |

| Sequence | PBM E-score |
| --- | --- |
| AGGAAGAG | -0.0292 |
| CTCTTCGA | 0.0693 |
| GACAGCAC | -0.00022 |
| AGACTTTG | -0.0453 |
| ATTAAGCA | -0.0125 |
| ATACGCCG | -0.149 |
| AAATATTT | 0.357 |
| CGATACAA | 0.165 |
| ATATTGTC | 0.215 |
| CGTTAATC | 0.248 |
| ATTTAGTA | 0.376 |
| AAAAAAAC | 0.24 |
| ATTTATTA | 0.293 |
| TTAATTAA | 0.241 |
| CGTGACAC | -0.127 |
| ATAAAATG | 0.219 |
| CTTTTCGC | 0.241 |
| ACTAGATC | -0.0476 |
| ATTTAATA | 0.325 |
| CAATAATC | 0.171 |
| AGCCAATA | -0.0344 |
| CTTCGCCC | -0.143 |
| CCGACACG | -0.213 |
| CAAAATTA | 0.182 |
| CATTCGCG | 0.0443 |

| Sequence | PBM E-score |
| --- | --- |
| TCCGGAAA | 0.298 |
| AATGTTCA | 0.0556 |
| TAAGCTTA | 0.102 |
| CTTCTCCA | -0.214 |
| CGTGGTTA | -0.0128 |
| ATATTAAG | 0.285 |
| ACTTTATC | 0.277 |
| GAACAATC | 0.323 |
| ACGTTACT | 0.0376 |
| CGGGGCGA | -0.145 |
| AATATCAT | 0.294 |
| GAAAATGA | 0.085 |
| ACTAGGGA | -0.159 |
| CCTAGATA | -0.0707 |
| GATTTCGA | -0.0493 |
| ATAATAAC | 0.159 |
| GTGTGTTA | 0.292 |
| AATGCATG | 0.0293 |
| CGAACATA | 0.2 |
| CTGTTCTA | -0.094 |
| TACGACTA | 0.0548 |
| AAAATTAC | 0.22 |
| GTCTAATA | 0.0847 |
| GAAATCTA | 0.116 |
| AAACTTAT | 0.379 |

| Sequence | PBM E-score |
| --- | --- |
| ATTTCTTC | 0.313 |
| CATAAATA | 0.169 |
| GCTGCTCA | -0.11 |
| AAGAATAG | 0.204 |
| ATGCGGCA | -0.0591 |
| ACGCATTG | -0.0453 |
| ATCAATTA | 0.365 |
| GTCCACAA | 0.0077 |
| AGCTTGCC | -0.231 |
| GATGCTCA | -0.113 |
| ATCAATTC | 0.125 |
| GCATGATA | 0.109 |
| ATTCGTGG | 0.0347 |
| CATTTTAA | 0.16 |
| GGTGGCCA | -0.292 |
| CGTATTTA | 0.311 |
| GGAGGGAC | -0.188 |
| CAAATACC | 0.112 |
| ATGCGACA | 0.0689 |
| CAAAAATG | 0.157 |
| CTTGATCC | 0.0221 |
| CCGGAAAA | 0.44 |
| AAAAAAAG | 0.273 |
| GGGGCTCA | -0.219 |
| AGCTGAAT | 0.135 |

| Sequence | PBM E-score |
| --- | --- |
| CTCTAGCA | -0.0957 |
| AGTAATTC | 0.318 |
| AATCTTCC | 0.411 |
| GGGATAGA | -0.196 |
| ACCGACAG | -0.135 |
| AAGTATAG | 0.12 |
| ACGTACGA | -0.182 |
| ACCTACAG | 0.0954 |
| AAGAATGC | 0.142 |
| AATCAATT | 0.247 |
| AATCAAAA | 0.225 |
| CACCAGTC | -0.196 |
| AATAATGT | 0.183 |
| TACTGGCA | -0.0764 |
| CCAAAATA | 0.182 |
| CCGGAAGA | 0.404 |
| ACTATCAT | 0.242 |
| CCATACGA | 0.0671 |
| ACTGGATG | -0.0668 |
| CATACCCG | -0.165 |
| ACTAAATC | 0.278 |
| TTGTTAAA | 0.0557 |
| TAATATGA | 0.284 |
| TAGATTAA | 0.312 |
| CAGGAACC | -0.122 |

| Sequence | PBM E-score |
| --- | --- |
| AATGTGAA | 0.313 |
| CTGCAAAC | 0.0506 |
| AAATTAGT | 0.206 |
| AATGCGAT | -0.0207 |
| ATTAACAG | 0.0928 |
| ATTACAAT | 0.0893 |
| CAGTAATG | 0.282 |
| CAAAGCTC | -0.212 |
| TAGTTGAA | 0.307 |
| AAAAAAGT | 0.353 |
| AGATGCAG | 0.0243 |
| TACTCACA | 0.158 |
| ACCCTTCA | -0.0354 |
| GTACAAAC | 0.0352 |
| GGGGAATA | -0.0146 |
| AATTTTAC | 0.282 |
| TATAATAA | 0.318 |
| GCGGACTA | -0.0323 |
| TGGGAAAA | 0.316 |
| TCTCCAGA | -0.189 |
| CGTTCTTA | 0.0158 |
| ACAGTCGT | -0.164 |
| AATAAATG | 0.194 |
| GAAGAACA | 0.353 |
| AAAAGAAA | 0.179 |

| Sequence | PBM E-score |
| --- | --- |
| TAGGCTGA | -0.0515 |
| AGAGTAAT | 0.313 |
| GGAACAAC | 0.454 |
| ACCTATGC | -0.0454 |
| ATTTTACA | 0.0461 |
| AATAGTCC | -0.0436 |
| GTCTTGCA | 0.0132 |
| ATACATAC | 0.0684 |
| CGAGTGGC | -0.32 |
| CTTCATCC | -0.0751 |
| ATTTTGTC | 0.187 |
| ATGCCATG | -0.0545 |
| AATATTAC | 0.283 |
| ACATTGCG | 0.0729 |
| ACCCTTCC | -0.0151 |
| TGTTCTAA | 0.181 |
| ACACGTGT | -0.0649 |
| AGCCTCTA | -0.114 |
| GAGACCAA | 0.0622 |
| AGAAATTC | 0.178 |
| AACTTGAC | -0.0113 |
| GGGAACAA | 0.381 |
| TCCTTTAA | 0.132 |
